TIM10 inh: growth inhibitors of TIM10 yeast strain; 330,000 tested, 1.4% active; S. cerevisiae TIM10 strain growth, BacTiter-Glo luminescence, 24 h; inhibition, % at 10 µM;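 active = inhibition of 40% or more at the single tested concentration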;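 also: wild-type TIM10 isogenic control strain grown at permissive 25 °C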
tim10-1 inh: growth inhibitors of tim10-1 mutant yeast; S. cerevisiae tim10-1 ts strain growth, BacTiter-Glo, 24 h; inhibition, % at 20 µM; 330,000 tested, 2.2% active;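 active = inhibition of at least 40%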;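 also: mutant grown at 25 °C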
tim23-1 inh: growth inhibitors of tim23-1 mutant yeast | S. cerevisiae tim23-1 growth, BacTiter-Glo luminescence, 24 h | 330,000 tested, 1.3% active | inhibition, % at 20 µM;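 active = growth inhibition of the mutant yeast at or above 50%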;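 also: temperature-sensitive mutant grown at 25 °C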
NALP3 yeast inh: NALP3 inhibition in yeast; Yeast reconstituted NLRP3/ASC/caspase-1, beta-gal luminescence, 24 h; inhibition, % at 10 µM; 330,000 tested, 0.39% active; AID 2825;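 active = inhibition of 50% or more; inactive = inhibition below 50%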
NALP1 inh: inhibitors of NALP1 inflammasome in yeast; S. cerevisiae NALP1/ASC/caspase-1 growth, X-gal OD620, 72 h; inhibition, % at 10 µM; 280,000 tested, 0.61% active; in the data active = inhibition mostly above about 24%, no sharp cut-off; inactive = mostly below about 32%
tim23-1 confirm: confirmation of tim23-1 mutant yeast growth inhibitors | shares compounds with tim23-1 inh | S. cerevisiae tim23-1 growth, BacTiter-Glo luminescence, 24 h | inhibition, % at 20 µM | 4,400 tested, 83% active | AID 463218;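 active = inhibition above about 39% in either of two replicate wells at 20 µM, limit read from the data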;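 also: temperature-sensitive tim23-1 mutant grown at 25 °C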
Of the large screens only hits and unclear results are named; the others gave an inactive call (follow-up assays come after a bar, where shown). Shown are actives, neighbours in structure and some others; about 4% of the full set was active somewhere.

COC(=O)CC1COc2ccccc2N1C(=O)c1ccc(C(C)(C)C)cc1 (stereo not drawn)	tim23-1 inh 53 | tim23-1 confirm inactive
COc1ccc(-c2cc(C(=O)O)c3c(C)nn(-c4ccccn4)c3n2)cc1	none
CC(=O)Nc1ccc(S(=O)(=O)N(Cc2cccnc2)Cc2cc3ccc(C)cc3[nH]c2=O)cc1	tim23-1 inh 52 | tim23-1 confirm 53
O=C(Nc1ncccn1)c1ccc([N+](=O)[O-])o1	none
O=C(CC12CC3CC(CC(C3)C1)C2)NCc1ccncc1	none
O=C(Nc1cc(Cl)ccc1O)C1CC(c2ccccc2Cl)=NO1 (stereo not drawn)	tim23-1 inh 52 | tim23-1 confirm 73
O=C(NCc1ccco1)C1CCCN(S(=O)(=O)c2cccc3nsnc23)C1 (stereo not drawn)	none
COc1ccccc1[C@H]1C(c2ccccc2)=NN(c2ccccc2)[C@@H]1CO	tim23-1 inh 50 (no result: NALP3 yeast inh, NALP1 inh) | tim23-1 confirm 39
Cc1ccc(Nc2nc(Cl)nc(NC(C)(C)C)n2)cc1	tim23-1 inh 50 | tim23-1 confirm 40
Cc1cc(C)nc(OC(=O)c2ccc(Cl)cc2Cl)n1	tim23-1 inh 74 | tim23-1 confirm 67
COc1ccc(N(CC(=O)Nc2ccccc2OC)S(=O)(=O)c2ccc(NC(C)=O)cc2)cc1	none
CC1(C)S[C@@H]2[C@H](NC(=O)[C@H](N)c3ccccc3)C(=O)N2[C@H]1C(=O)OC1OC(=O)c2ccccc21 (stereo partly drawn)	none (no result: NALP1 inh)
O=C(Nc1ccc(-c2ccc(N3CCCCC3)nn2)cc1)c1ccco1	tim23-1 inh 63 (no result: NALP1 inh) | tim23-1 confirm 66
CO/N=C/C(=N\Nc1ccc(OC)cc1)C(=O)c1ccc(OC)cc1	none
O=C(Nc1cccc(NC(=O)c2ccco2)c1)c1cccc(Br)c1	tim23-1 inh 58 | tim23-1 confirm 60
O=C(CCl)N1c2ccccc2SCC1c1ccccc1 (stereo not drawn)	tim23-1 inh 54 | tim23-1 confirm 51
O=C(O)c1cc(/C=C/c2ccc(N3CCOCC3)cc2)nc2ccccc12	tim23-1 inh 52 | tim23-1 confirm 41
Nc1nc2ccccc2n1/N=C/c1ccc(-c2ccccc2)o1	tim23-1 inh 54.5 | tim23-1 confirm inactive
C=CCNC1=C(Cl)C(=O)c2ccccc2C1=O	tim23-1 inh 54 | tim23-1 confirm 44
O=C(N/N=C/c1cn(-c2ccccc2)nc1-c1cccs1)c1ccncc1	none
COCCCN(C(=S)Nc1cc(Cl)cc(Cl)c1)C(C)c1ccncc1 (stereo not drawn)	tim23-1 inh 50.3, NALP1 inh 68.5 | tim23-1 confirm 46.6
CCNc1nc(N)c(C(=O)C23CC4CC(CC(C4)C2)C3)s1	tim23-1 inh 61.2 | tim23-1 confirm 54.2
OCc1cccc(Nc2ncnc3sc4c(c23)CCCCC4)c1	none
Cc1cccc(C(=O)NC(=S)Nc2ccccc2C(F)(F)F)c1	tim23-1 inh 51 | tim23-1 confirm 38
O=C(N/N=C/c1ccc([N+](=O)[O-])s1)c1ccccc1Br	tim23-1 inh 77 | tim23-1 confirm 64
COc1ccc(C2NC(c3ccc(OC)c(OC)c3OC)C(C)C(=O)C2C)c(OC)c1OC (stereo not drawn)	none
FC(F)(F)c1cnc(NNC(=S)Nc2ccc(Cl)cc2)c(Cl)c1	none
O=C(NC1CCCC1)c1cc(-c2ccc(Cl)cc2)on1	none
Cc1cccc(COC(=O)C(Cc2ccccc2)NC(N)=O)c1 (stereo not drawn)	none
O=C(N/N=C/c1cc([N+](=O)[O-])ccc1O)c1cc(-c2ccccc2)nc2ccccc12	tim23-1 inh 58 | tim23-1 confirm 58
O=C1/C(=C/c2cccs2)N=C(c2cccs2)N1Nc1ccccc1	tim23-1 inh 57 | tim23-1 confirm 51
Oc1ccc(CN2CCCCC2)c2cccnc12	none
COc1ccc(N=CC2=C(Nc3ccc(OC)cc3)c3c(C)nn(-c4ccccn4)c3CC2)cc1	tim23-1 inh 51 (no result: NALP1 inh) | tim23-1 confirm 52
N#C/C(N)=C(/C#N)N=Cc1cccc(Cl)c1	tim23-1 inh 52 (no result: NALP1 inh) | tim23-1 confirm 52
CC(=O)NS(=O)(=O)c1ccc(NC(=S)NC(=O)c2ccco2)cc1	none
CC(C)c1cccc(C(C)C)c1NC(=O)CNCC(O)c1ccccc1 (stereo not drawn)	none
CCOc1ccc2[nH]c3nc(SCC(=O)NCC4CCCO4)nnc3c2c1 (stereo not drawn)	none
O=C(NCc1nc2ccccc2[nH]1)c1ccc(Cl)c(S(=O)(=O)N2CCCC2)c1	none (no result: NALP1 inh)
O=C(Nc1ccccc1)N1CCCC(c2nc(-c3ccc(F)cc3)no2)C1 (stereo not drawn)	none
CCc1sc(C(=O)Nc2ccc3c(c2)OCO3)cc1C	tim23-1 inh 55 (no result: NALP1 inh) | tim23-1 confirm 46
COC(=O)c1cccc(-n2sc3ccccc3c2=O)c1	none (no result: NALP1 inh)
COc1ccc(N(C(C)=O)S(=O)(=O)c2cccc3cccnc23)cc1	none
CC1CN(C(=O)CCC(=O)N2CCOCC2)c2ccccc2O1 (stereo not drawn)	none
COc1ccccc1CNC(=O)Cn1cc([N+](=O)[O-])ccc1=O	none
Cc1cccc(Nc2nc(N)c([N+](=O)[O-])c(N3CCCC(C)C3)n2)c1 (stereo not drawn)	tim23-1 inh 50 | tim23-1 confirm inactive
COc1ccccc1N(C)S(=O)(=O)c1ccc(C(=O)Nc2ccc(C)cc2C)cc1	none (no result: NALP1 inh)
C[C@H]1C(c2ccc(F)cc2)=NN(c2ccccc2)[C@@H]1CO	tim23-1 inh 51 (no result: NALP3 yeast inh, NALP1 inh) | tim23-1 confirm inactive
O=C1/C(=C\c2cccs2)N=C(c2cccs2)N1Nc1ccccc1	tim23-1 inh 66 | tim23-1 confirm 41
CCN(CC)CCOC(=O)c1ccc(NC(=O)C2(c3ccccc3)CCCC2)cc1	tim23-1 inh 95 | tim23-1 confirm inactive
CCCNc1nc(-c2ccccc2)c(C(=O)OCC)cc1C#N	none
COc1cc(/C=C/C(=O)c2c(O)cc(C)oc2=O)cc(OC)c1O	none
O=C1S/C(=C\c2ccc(N3CCOCC3)o2)C(=O)N1Cc1ccc(F)cc1	none
CCOC(=O)c1c(C2COc3ccccc3O2)csc1NC(=O)c1ccccc1 (stereo not drawn)	none
COc1ccccc1NC(=O)Nc1nc(CC(=O)NCc2ccc(F)cc2)cs1	none (no result: NALP1 inh)
COc1ccccc1N1CCN(C(=O)c2cc3ccccc3[nH]2)CC1	tim23-1 inh 52 | tim23-1 confirm 48
CCOC(=O)CNc1nc(Cl)nc(Nc2ccc(C)cc2)n1	none (no result: NALP1 inh)
O=C(NCc1cccnc1)/C(=C\c1ccc(-c2ccc(Br)cc2)o1)S(=O)(=O)c1ccccc1	tim23-1 inh 51.5 | tim23-1 confirm 63.3
O=C(Nc1nc(-c2cccs2)c(-c2ccccc2)s1)c1ccco1	tim23-1 inh 55 | tim23-1 confirm 62
COc1ccccc1[C@H]1C(c2cccc(C)c2)=NN(c2ccccc2)[C@@H]1CO	tim23-1 inh 51 (no result: NALP3 yeast inh, NALP1 inh) | tim23-1 confirm 45
Cc1ccccc1CSc1nsc(N)n1	tim23-1 inh 52 | tim23-1 confirm 50
Cc1cccc(N/C(N)=N/c2nc(C(F)(F)F)cc(=O)[nH]2)c1C	none
CC1CCCCC1NC(=S)NC(=O)c1cccs1 (stereo not drawn)	tim23-1 inh 52 (no result: NALP1 inh) | tim23-1 confirm 54

From PubChem BioAssay
